In PubChem BioAssay AID449762 (Southern Research Specialized Biocontainment Screening …, 2010):
In all, about 330,000 compounds went through this assay and about 1,900 (0.58%) were called active. Inconclusive results (about 4%) are left out. A selection follows. Results with a measured potency or affinity are listed apart. Values without a mark were called inactive. No stated cut-off is given here; in the data, inconclusive means inhibition above about 70% without an active follow-up result; inactive means below that.

Test: M. tuberculosis growth inhibition, HTS (AID 449762);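 further: bacterial growth assessed after seven days of incubation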
Conditions: M. tuberculosis H37Rv growth inhibition, 7H9 media; at 25 µM; active compounds read high

Compound | inhibition [%]
COc1ccc(CCN(C(=O)c2cccc(F)c2)C2CC(=O)N(c3ccc(OC)cc3)C2=O)cc1 (configuration not stated) | 2.05
CCN(CC(=O)Nc1c(F)cccc1F)C(=O)CCCc1nc2ccccc2c(=O)[nH]1 | 5.24
Cc1cccc(CCNC(=O)CC2C(=O)NCCN2CC2CCCCC2)n1 (configuration not stated) | 0.82
CCOC(=O)c1c(NC(=O)CSc2nc3ccccc3[nH]2)sc2c1CC(C)(C)NC2(C)C | 35.9
CCOC(=O)c1c(NC(=O)CSc2ncccn2)sc2c1CC(C)(C)NC2(C)C | 8.68
O=C(O)CC(Cc1ccc(Cl)cc1)C(=O)NCc1ccccc1 (configuration not stated) | -1.83
O=C(O)c1cnn(-c2nc(-c3cccc(F)c3)cs2)c1C(F)(F)F | -9.37
CCCNC(=O)c1ccccc1NC(=O)Nc1ccccc1C | -3.01
COc1ccc2cc1Oc1ccc(cc1)C[C@H]1c3cc(c(OC)cc3CCN1C)Oc1c(OC)c(OC)cc3c1[C@H](C2)N(C)CC3 | -2.74
COc1ccc2cc1Oc1ccc(cc1)CC1c3c(cc(OC)c4c3Oc3cc5c(cc3O4)CCNC5C2)CCN1C (configuration not stated) | 2.26
COc1ccc(NC(=O)C2CCCO2)cc1Cl (configuration not stated) | 55.9
COc1cc(C(=O)NCCOc2ccc(Cl)cc2)ccc1OCc1c(C)noc1C | -3.72
CCCC(=O)Nc1ccc2c(c1)nc(CN1CCCC1)n2C | -1.98
Cc1cc(C)n2nc(C(=O)OC(C)C(=O)c3ccccc3)nc2n1 (configuration not stated) | 7.53
Cc1ccc(-c2cc(C(=O)NCCCn3ccnc3)c3cc(Br)ccc3n2)o1 | 4.01
O=C(NCCCn1ccnc1)c1cc(-c2cccnc2)nc2ccc(Br)cc12 | 4.38
COc1ccc(OCC(O)Cn2c(N)nc3c2c(=O)[nH]c(=O)n3C)cc1 (configuration not stated) | -6.1
Cc1cc(C(=O)Nc2sc3c(c2C#N)CCC(C(C)(C)C)C3)no1 (configuration not stated) | -1.37
CC1CCc2sc(-c3n[nH]c(=S)o3)cc2C1 (configuration not stated) | 4.83
Cc1[nH]c(C(=O)N/N=C/c2ccc(C(=O)O)cc2)c(C)c1C(=O)N/N=C/c1ccc(C(=O)O)cc1 | 2.47
CCOC(=O)N1c2ccccc2Sc2ccccc21 | 10.8
N/C(=N\OC(=O)N1c2ccccc2Sc2ccccc21)c1ccc(Br)cc1 | -4.44
O=C(O)C(Cc1cnc[nH]1)NS(=O)(=O)c1ccc(Cl)cc1 (configuration not stated) | 0.91

Compound | inhibition [%]
CN1CCN(C(=S)c2ccc(N(C)C)cc2)CC1 | -4.96
O=[N+]([O-])c1cccc(/C=N/Nc2nccnc2Cl)c1 | -0.09
COc1ccc(CN2CCC(N3CC(C)OC(C)C3)CC2)c(OC)c1 (configuration not stated) | 1.06
COc1cc(-c2ccc3oc(-c4ccsc4)c(C#CC4(O)CCCCC4)c3c2)cc(OC)c1OC | 51.2
CCn1nnc2c(=O)oc3ccccc3c21 | 28.6
CC(C)n1nnc2c(=O)oc3ccccc3c21 | 48
CC1CC(C)CN(C(=O)Cn2nnc(-c3ccc(Br)cc3)n2)C1 (configuration not stated) | 2.83
CCOC(=O)Cn1c(C)cc(=O)c2cccc(C)c21 | 16.2
CCOC(=O)Cn1c(=O)cc(C)c2cccc(C)c21 | 57.9
COc1ccc(CC(=O)NCc2nnc(SCC(=O)Nc3ccccc3)n2C)cc1 | 4.29
O=C(NCC(=O)N1CCN(c2ccccc2O)CC1)c1ccccc1 | 7.74
CCCCCCC1CC(CCc2nc(=S)[nH][nH]2)C(=O)O1 (configuration not stated) | -0.55
O=C(NCC1CCCCC1)c1cccc([N+](=O)[O-])c1 | 4.44
COC(=O)c1cc(C(=O)NCC2CCCCC2)cc([N+](=O)[O-])c1 | -5.46
CCOC(=O)C1(CC2CC2)CCN(Cc2cc(Cl)c(O)c(OC)c2)CC1 | -1.14
CCCCn1c(=O)c(C(=O)NCc2ccc(Cl)cc2)c(O)c2ccccc21 | 13
O=[N+]([O-])c1cc(C(F)(F)F)cc([N+](=O)[O-])c1N1CCCNCC1 | -2.74
COc1ccc(N=Nc2ccc(O)c3ncccc23)cc1 | 64.2
Cc1ccc(N=Nc2ccc(O)c3ncccc23)cc1 | 63.9
COc1ccc(OCCNC(=O)CCCO)cc1 | -4.06
Cc1ccsc1/C=N/NC(=O)c1ccc(Cn2cc(Br)cn2)o1 | -7.92
O=C1Nc2cc(C(=O)NCC3CCCO3)ccc2S/C1=C/c1ccccc1F (configuration not stated) | 2.49
COc1ccc(-c2csc(/C(C#N)=C\c3ccc(OC)c([N+](=O)[O-])c3)n2)cc1 | 11.1

Compound | inhibition [%]
COc1ccc(-c2csc(/C(C#N)=C\c3cccc([N+](=O)[O-])c3)n2)cc1 | 9.75
Cc1ccc(C#CC[N+]2(C)CCCCC2)cc1 | -6.71
C#CC[N+]1(CC#Cc2ccc(C)cc2)CCCCC1 | 6.8
Cc1ccc(/C=N/Nc2nnc(Cc3ccccc3)c(=O)[nH]2)o1 | 0.24
CCOc1ccc(-c2cc(N)n(S(=O)(=O)c3cccc4nsnc34)n2)cc1 | -2.37
O=C(NCC(c1ccco1)N1CCOCC1)C1CCCCC1 (configuration not stated) | 1.93
Cn1cnc([N+](=O)[O-])c1Sc1ncnc2nc[nH]c12 | 3.96
O=C(CSc1ncnc2nc[nH]c12)c1ccc([N+](=O)[O-])cc1 | -8.27
COc1ccccc1C(=O)NC(=O)COC(=O)c1nc2nc(C)cc(C)n2n1 | -0.8
CCc1cc2c(=O)c(-c3nc4ccccc4n3C)c(C(C)C)oc2c(CN2CCN(C)CC2)c1O | 3.5
CCOc1ccccc1NC1=C(Cl)C(=O)N(c2ccc(OC)cc2)C1=O | -6.27
COc1ccc(N2C(=O)C(Cl)=C(Nc3ccccc3OC)C2=O)cc1 | -3.72
O=S(=O)(c1ccc2ccccc2c1)N1CCN(CCO)CC1 | 4.19
Cc1ccc(S(=O)(=O)N(CC(=O)c2ccc(Cl)cc2)C(=O)N2CCN(C)CC2)cc1 | -5.16
COc1cccc(CC(NC(C)=O)C(=O)NC2CCN(S(=O)(=O)c3cccc4ccccc34)CC2)c1 (configuration not stated) | 1.8
COC(=O)c1ccc(NC(=O)CSCc2ccccc2C)cc1 | 21.9
Cc1cccc(C)c1OCc1cc(C(=O)N2CCN(c3ccccc3)CC2C)no1 (configuration not stated) | 61.7
CCOc1ccccc1N1CCN(C(=O)c2cn(CC3CCCCC3)nn2)CC1 | 53.5
Cc1ccnc(NC(=O)c2ccc(Cl)c(NC(=O)c3ccccc3C)c2)c1 | -1.18
O=C(Nc1ccon1)Nc1cccc(Cl)c1Cl | -8.3
Cc1cc(C(=O)Nc2nc3ccc(S(C)(=O)=O)cc3s2)c(C)o1 | -11.6
Cc1ccc2cc(C(c3nnnn3CC3CCCO3)N3CCc4ccccc4C3)c(=O)[nH]c2c1 (configuration not stated) | 11.1
NS(=O)(=O)c1ccc(N=Nc2ccc(O)c3ncccc23)cc1 | -1.88

Compound | inhibition [%]
Nc1ccc(N=Nc2ccccc2)c2ccccc12 | -11.4
CCCC(=O)Nc1nnc(S(=O)(=O)N(CC)c2ccc(OC)cc2)s1 | 6.35
O=c1[nH]c2ccccc2nc1Cc1ccc([N+](=O)[O-])cc1 | 1.98
Cc1nn(C(C)C(=O)N2CCCC2)c(=O)c2nn(-c3ccccc3)c(C)c12 (configuration not stated) | 4.45
O=C([O-])c1cc(-c2ccccc2)cc(-c2ccccc2)[n+]1Cc1ccccc1 | 2.25
Cc1cc(-c2ccccc2)cc(C)[n+]1Cc1ccccc1 | 4.78
Cn1c(=O)cc(SCC(=O)N2CCOCC2)c2ccc(Cl)cc21 | -11.3
Cn1c(=O)cc(SCC(=O)N2CCCC2)c2ccc(Cl)cc21 | 3.77
Cc1cccc(CCNC(=O)c2cc(S(=O)(=O)N3CCCC3)cn2C)c1 | -6.27
Cc1ccc(/C=C/C(=O)OCC(=O)NC(=O)NCc2ccccc2)cc1 | -1.66
Cc1ccc(C2C(C#N)=C(N)OC3=C2C(=O)CC(C)(C)C3)s1 (configuration not stated) | 4.01
CC1(C)CC(=O)C2=C(C1)OC(N)=C([N+](=O)[O-])C2c1cccs1 (configuration not stated) | 3.64
COC(C(=O)Nc1cccc(F)c1)c1ccccc1 (configuration not stated) | 1.2
COc1ccc(/C=C/C(=O)Nc2cc(S(=O)(=O)N3CCCCC3)ccc2N2CCCCC2)cc1OC | 6.87
CCN1CCN(c2ccc(S(=O)(=O)N3CCCCC3)cc2NC(=O)/C=C/c2ccc([N+](=O)[O-])cc2)CC1 | 67.1
CCCCCNC(=O)c1ccc2c(c1)ncn2-c1ccc(OC)cc1 | 13.7
CCOc1ccc([C@@H]2CC=C(C(=O)O)[C@H](c3ccc(Cl)cc3)N2S(=O)(=O)c2ccc(C)cc2)cc1 | -1.26
Cn1cc(CCNC(=O)CC2C(=O)NCCN2Cc2cccc(Oc3ccccc3)c2)cn1 (configuration not stated) | 2.08
CN(C)CCCNC1=CC(=O)CC(c2ccccc2)C1 (configuration not stated) | -4.95
CCCCCNC1=CC(=O)CC(c2ccccc2)C1 (configuration not stated) | -1.58
COc1ncnc2c1cnn2-c1ccccc1 | 7.17
C=CCOn1c(=O)c(-c2ccc(OCC)cc2)[n+]([O-])c2ccccc21 | 6.39
O=C(CCCSc1nc2ccccc2[nH]1)N1CCN(c2ccc([N+](=O)[O-])cc2)CC1 | -13.5
